This is an account of results in the supplement of paper PMC6555819.

Common to all, as to experiment: PBM binding z-score (relative to random genomic background probes); higher = stronger binding; sequences stand for … in GC…GCGATTGACAGCGTAGAATGAAGG
The test system of experiment [1] is RARb homodimer (NR concentration 270 nM). A digest of the protocol: (§1)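 Custom Agilent 4×180K protein-binding microarrays carried double-stranded probes. Their 34-nt variable regions held direct-repeat seeds, single-nucleotide variants, half-site ablations and random human genomic background sequences. Arrays were incubated 1 h with ligand-free nuclear receptor dimers in PBS pH 7.4, 2% milk, 0.02% Triton X-100, 1 mM DTT, 0.2 mg/mL BSA and 0.4 mg/ml salmon testes DNA. Antibodies against each partner (one per run) detected binding, and scanned fluorescence was regression-normalized. Binding z-scores use random background probes as reference.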

The subject of experiment [2] is RARg:RXRa (NR concentration 270 nM, RXRa partner concentration 90 nM). The method in brief: as §1
Experiment [3] deals with RARg homodimer (NR concentration 270 nM). The method in brief: as §1
Experiment [4] deals with RXRa DBDmut IVT, anti-RXR (DBD mutation: RXRa K156A/R161A, NR concentration 90 nM). The method in brief: as §1
Experiment [5] deals with RXRa homodimer (NR concentration 180 nM). The method in brief:
as §1

Experiment [6] relates to THRa:RXRa (NR concentration 90 nM, RXRa partner concentration 90 nM). A digest of the protocol:
as §1

The test system of experiment [7] is THRa homodimer (NR concentration 90 nM). The method in brief:
as §1

Experiment [8] concerns VDR homodimer (NR concentration 270 nM). The method in brief:
as §1

As to TCTTGCAGGCCAGAGGGTCACTCAAGAGGTACGG, the PBM binding z-score in experiment [1] is 2.73; in experiment [2], 2.73; in experiment [3] it was 2.38; in experiment [4] it was 0.074; in experiment [5] it was 2.37; in experiment [6] it was 1.79. Besides, the PBM binding z-score in experiment [7] was -0.22; in experiment [8] it was 0.546.

Take CCTGCTAGGTCAATGGTGAGCTAAAGCAGCTCGC: the PBM binding z-score in experiment [1] amounted to 1.97; in experiment [2], 3.3; in experiment [3] it was 4.12; in experiment [4], 1.62; in experiment [5] it was 1.56; in experiment [6] it was 1.77. Further, the values for the PBM binding z-score in experiment [7] and in experiment [8] were 0.113 and -0.465, respectively.

Take TCTCGGAGGGCACGAAGGTCAGAGCTTTCCAGAG: the PBM binding z-score in experiment [1] is 3.94; in experiment [2], 4.11; in experiment [3], 3.97; in experiment [4], 0.77; in experiment [5] it was 2.79; in experiment [6] it was 2.63. Also, the values for the PBM binding z-score in experiment [7] and in experiment [8] were -0.228 and 1.81, respectively.

For the sequence GCTGTTAGTTGAAAGGGCAACCGAATGATTCTCG, the PBM binding z-score was determined as 2.03 in experiment [1]; 1.49 in experiment [2]; 1.43 in experiment [3]; 0.773 in experiment [4]; 1.23 in experiment [5]; 0.729 in experiment [6]. In addition, the PBM binding z-score in experiment [7] was -0.379; in experiment [8], -0.0381.

For the sequence AGTCACAGTTCATCTAGGTAACGTAAGATATGCT, the PBM binding z-score in experiment [1] worked out at 1.67; in experiment [2] it was 2.47; in experiment [3], 2.66; in experiment [4] it was 3.33; in experiment [5], 2.05; in experiment [6] it was 2.13. The figures for the PBM binding z-score in experiment [7] and in experiment [8] were 0.362 and 3.1, respectively.

As to TAGCCTAGGTCATTCAGGGGCCAGTATAGAAAGC, the PBM binding z-score in experiment [1] amounted to 3.29; in experiment [2] it was 6.13; in experiment [3], 4.44; in experiment [4] it was 1.6; in experiment [5], 2.84; in experiment [6], 3.45. In addition, the PBM binding z-score was determined as 0.509 in experiment [7] and 1.32 in experiment [8].

With AGAACGAGGGCACCCTGAGTTGATAGCAGAGTAG, the PBM binding z-score came out at 0.823 in experiment [1]; 1.54 in experiment [2]; 1.76 in experiment [3]; 1.42 in experiment [4]; 1.14 in experiment [5]; 1.59 in experiment [6]. The PBM binding z-score in experiment [7] was -0.12; in experiment [8] it was 1.36.
